Screening data: PubChem BioAssay, National Center for Advancing Translational Sciences (NCATS)
DT40 TDP1 no CPT: qHTS for Inhibitors of human tyrosyl-DNA phosphodiesterase 1 (TDP1): qHTS in cells in absence of CPT | 15% of 420,000 active | DT40 Tdp1-/- hTDP1 cells, no CPT, ATP luminescence, 48 h | Potency, µM (highest dose often 46.2 µM), for the others: at the highest dose activity change, negative = growth inhibition, actives largely listed as inhibitors; also: potency is read from the fitted curve at half-maximal effect; nearly all actives have a fitted effect of over 55% in size
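Chicken DT40 Tdp1-/- cells complemented with human TDP1, screened without camptothecin (DMSO vehicle only), 400 cells/well. Compounds pin-transferred, cells incubated at 37 °C for at least 48 hr. Growth read as ATP-dependent luminescence (CellTiter-Glo, 30 min at RT).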
IL-1B inflam inh: qHTS for Inhibitors of Inflammasome Signaling: IL-1-beta AlphaLISA Primary Screen; THP-1 LPS/ATP IL-1B secretion, AlphaLISA, 16 h; stronger effect = lower value; activity change, % at 57.5 µM; 4.7% of 360,000 active; AID 743279, 2014; in the data active = activity change below about -50%; inconclusive = mostly about -30% to -49%
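Secreted IL-1B measured by AlphaLISA bead assay after 16 h compound exposure of THP-1 cells; compounds (final up to 57.5 uM) added 1 h before LPS (250 ng/mL) and ATP (1.25 mM) stimulation; lower signal means less secretion.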
HT1080-NT tox: qHTS for induction of synthetic lethality in tumor cells producing 2HG: qHTS for the HT-1080-NT fibrosarcoma cell line; HT-1080-NT fibrosarcoma viability, CellTiter-Glo ATP luminescence, 48 h; 1.6% of 360,000 active; Potency, µM (doses to about 46.1 µM), inactives show top-dose activity, negative = less viability, hits mostly cytotoxic;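 also: NT is the 2HG producing partner of a matched IDH1 knockdown line; potency is read from the fitted curve at half-maximal effect; 0% = DMSO-treated cells and -100% = media-only wells without cells; nearly all actives have a fitted effect of over 55% in size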
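Fibrosarcoma NT cells, 750 per well in 5% FBS RPMI, were exposed to compound for 48 hours. Viability: CellTiter-Glo luminescence.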
TDP1 cell CPT: qHTS for Inhibitors of human tyrosyl-DNA phosphodiesterase 1 (TDP1): qHTS in cells in presence of CPT; chicken DT40 Tdp1-/-;hTDP1 cells + 20 nM CPT, ATP luminescence, 48 h; Potency, µM (titrated, usually from 46.2 µM), for the others: at the top dose activity change, negative = growth inhibition, usual class: inhibitors; 12% of 420,000 active; AID 686979, 2013; also: potency is read from the fitted curve at half-maximal effect; nearly all actives have a fitted effect of over 55% in size
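Cell growth measured by CellTiter-Glo luminescence after a minimum 48 h, 37 C compound exposure with 20 nM CPT in Tdp1-knockout DT40 cells stably expressing hTDP1, seeded 400/well; qHTS titration format.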
HT1080 IDH1KD tx: qHTS for induction of synthetic lethality in tumor cells producing 2HG: qHTS for the HT-1080-IDH1KD cell line. HT-1080 IDH1 knockdown viability, ATP luminescence, 48 h. Potency, µM (series often up to 46.1 µM), inactives show at the top dose activity, negative = toxicity, hits mostly cytotoxic. 2% of 360,000 active;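 also: potency is read from the fitted curve at half-maximal effect; 0% = DMSO wells and -100% = cell-free medium wells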
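IDH1KD HT-1080 cells, 750/well, RPMI + 5% FBS; compound pinned after 2 h settling; 48 h, 37 °C; CellTiter-Glo luminescence; % activity normalised to DMSO and no-cell wells; curves fitted, classed by r2 and efficacy.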
An asterisk follows results filed as active; [ ] = dose if it differs, or a comment. Only some compounds are listed: those with a hit (about 19% of all), similar ones and a draw of the others. Unless noted, calls follow the shape of the dose curve; as a rule, active = well fitted curve in the direction sought with a large enough effect; inconclusive = small, poorly fitted or top-dose-only effect, or another doubt; inactive = no such curve, though single readings can be large; an effect the other way counts as inactive or inconclusive. Unless noted, % is scaled to controls: 0 for no effect and ±100 for the full control effect.

`Cc1ccc(CNC(=O)Cc2ccc(Br)cc2)cc1` gave DT40 TDP1 no CPT 7.3µM*, IL-1B inflam inh 31, HT1080-NT tox 23µM*, TDP1 cell CPT 9.2µM* and HT1080 IDH1KD tx 8.2µM*.
O=C(C1CCC(CNS(=O)(=O)c2cccs2)CC1)N1CCN(c2ccc(Cl)cc2)CC1 (stereo unspecified) was read as DT40 TDP1 no CPT 4.1µM*, IL-1B inflam inh -15, HT1080-NT tox inconclusive, TDP1 cell CPT 6.5µM* and HT1080 IDH1KD tx 0%.
For CC1CCCN(C(=O)CSc2nnc(-c3ccncc3)n2C)C1 (stereo unspecified) the results were DT40 TDP1 no CPT -3%, IL-1B inflam inh -15, HT1080-NT tox -3%, TDP1 cell CPT -1% and HT1080 IDH1KD tx 1%.
`O=C(CCc1ccccc1)Nc1cc(C(F)(F)F)ccc1Cl` gave DT40 TDP1 no CPT -8%, IL-1B inflam inh -15, HT1080-NT tox 1%, TDP1 cell CPT 9% and HT1080 IDH1KD tx -2%.
For CC(c1ccccc1C(O)c1ccccc1)N(C)C (stereo unspecified) the results were DT40 TDP1 no CPT -1%, IL-1B inflam inh -10, HT1080-NT tox -6%, TDP1 cell CPT -6% and HT1080 IDH1KD tx 4%.
`COc1cccc(N2CCN(C(=O)c3oc4ccccc4c3NC(=O)CCc3cc(OC)no3)CC2)c1` gave DT40 TDP1 no CPT inconclusive, IL-1B inflam inh 10, HT1080-NT tox -27%, TDP1 cell CPT -55% and HT1080 IDH1KD tx -7%.
For COc1ccc(NC(=O)C2(C)CCCN(C(C)=O)C2)cc1F (stereo unspecified) the results were DT40 TDP1 no CPT -3%, IL-1B inflam inh 25, HT1080-NT tox 1%, TDP1 cell CPT -8% and HT1080 IDH1KD tx 10%.
For Cc1ccc(NC(=O)c2sc3nc(-c4cc5ccccc5oc4=O)[nH]c(=O)c3c2C)c(C)c1 the results were DT40 TDP1 no CPT -28% and TDP1 cell CPT -12%.
For COc1ccc2c(c1)OC(C)CN(CCNC(=O)c1csc(-c3cccs3)n1)C2 (stereo unspecified) the results were DT40 TDP1 no CPT -14% and TDP1 cell CPT -6%[9.04 µM].
For COc1ccc(CNC(=O)CC(c2ccc(OC)cc2)N2Cc3ccccc3C2=O)cc1 (stereo unspecified) the results were DT40 TDP1 no CPT 16µM* and TDP1 cell CPT inconclusive.
Screening CN(C(=O)c1cc(S(=O)(=O)N2CCc3ccccc32)cn1C)C1CCCCC1 returned DT40 TDP1 no CPT 18µM*, IL-1B inflam inh -3, HT1080-NT tox -2%, TDP1 cell CPT 21µM* and HT1080 IDH1KD tx -17%.
`CCC(C)c1ccccc1NC(=S)NC(=O)c1ccco1` (stereo unspecified) gave DT40 TDP1 no CPT 13µM*, IL-1B inflam inh 0, HT1080-NT tox 4%, TDP1 cell CPT 23µM* and HT1080 IDH1KD tx 12%.
`O=S(=O)(NCCc1ccccc1)c1ccc(N2CCCCS2(=O)=O)cc1` gave DT40 TDP1 no CPT 23µM* and TDP1 cell CPT 18µM*.
`Cc1ccc(NC(=O)c2cc3ccccc3o2)nc1` gave DT40 TDP1 no CPT 5%, IL-1B inflam inh -96*, HT1080-NT tox -20%, TDP1 cell CPT 0% and HT1080 IDH1KD tx -16%.
Cc1ccc2nc(-c3ccc(NC(=O)CN4C(=O)NC(C)(c5ccc(OC(F)F)cc5)C4=O)cc3)sc2c1 (stereo unspecified) was read as DT40 TDP1 no CPT 23µM*, IL-1B inflam inh -5, HT1080-NT tox inconclusive, TDP1 cell CPT 15µM* and HT1080 IDH1KD tx inconclusive.
CCCCSc1nc2sc3c(c2c(=O)n1-c1ccccc1)CCN(C)C3 was read as DT40 TDP1 no CPT 7.3µM*, IL-1B inflam inh -8, HT1080-NT tox 0%, TDP1 cell CPT 9.2µM* and HT1080 IDH1KD tx -3%.
COc1ccccc1C(=O)NNC(=O)CCC(=O)NCc1ccccc1 was read as DT40 TDP1 no CPT 4%, IL-1B inflam inh 9, HT1080-NT tox 7%, TDP1 cell CPT -2% and HT1080 IDH1KD tx 6%.
For N#CC1=C(N)C2=CCCC[C@H]2[C@H](c2ccc(Br)cc2)C1(C#N)C#N the results were DT40 TDP1 no CPT inconclusive, IL-1B inflam inh -95*, HT1080-NT tox -4%, TDP1 cell CPT inconclusive and HT1080 IDH1KD tx -5%.
`COc1ccc(CCNc2nc(C)nc3c2oc2ccccc23)cc1OC` gave DT40 TDP1 no CPT 4.1µM*, IL-1B inflam inh inconclusive, HT1080-NT tox -10%, TDP1 cell CPT 3.7µM* and HT1080 IDH1KD tx -19%.
COc1cc(NC(=O)Cn2c(=O)nc(-c3ccccc3F)c3cc(Cl)ccc32)cc(OC)c1 was read as DT40 TDP1 no CPT 10µM* and TDP1 cell CPT 15µM*.
`O=[N+]([O-])c1cccc2c(S(=O)(=O)N3CCCCC3)cccc12` gave DT40 TDP1 no CPT inconclusive, IL-1B inflam inh -17, HT1080-NT tox -18%, TDP1 cell CPT -20% and HT1080 IDH1KD tx -5%.
For O=C(NC1CCS(=O)(=O)C1)c1ccc2c(c1)OCO2 (stereo unspecified) the results were DT40 TDP1 no CPT 0%, IL-1B inflam inh 15, HT1080-NT tox 0%, TDP1 cell CPT 2% and HT1080 IDH1KD tx 4%.
C/C(=N\Nc1cccc2cccnc12)c1ccccn1 was read as DT40 TDP1 no CPT 0.92µM*, IL-1B inflam inh 31, HT1080-NT tox inconclusive, TDP1 cell CPT 0.73µM* and HT1080 IDH1KD tx -26%.
`CCSc1nccc(-c2nn(-c3ccc(C)cc3)ccc2=O)n1` gave DT40 TDP1 no CPT 6.5µM*, IL-1B inflam inh -3, HT1080-NT tox 10µM*, TDP1 cell CPT 6.5µM* and HT1080 IDH1KD tx 9.2µM*.
`O=C(NCc1cccc(Cl)c1)NCc1cccc(Cl)c1` gave DT40 TDP1 no CPT -5%, IL-1B inflam inh -9, HT1080-NT tox -6%, TDP1 cell CPT -6% and HT1080 IDH1KD tx -16%.
CC(C)NC(=O)Nc1cccc2c1O[C@H](CN(C)S(=O)(=O)c1ccccc1)[C@@H](C)CN([C@H](C)CO)C2=O was read as DT40 TDP1 no CPT -10%, IL-1B inflam inh 2, HT1080-NT tox -3%, TDP1 cell CPT -11% and HT1080 IDH1KD tx -1%.
Screening COc1ccc(-n2c(Cn3c(=O)sc4ccccc43)nnc2SCC(=O)N2CCCC2)cc1 returned DT40 TDP1 no CPT -10%, IL-1B inflam inh -3, HT1080-NT tox -2%, TDP1 cell CPT -21% and HT1080 IDH1KD tx -5%.
`COc1ccc2c(C)cc(Sc3nnnn3-c3ccccc3)nc2c1` gave DT40 TDP1 no CPT inconclusive, IL-1B inflam inh -95*, HT1080-NT tox 7%, TDP1 cell CPT inconclusive and HT1080 IDH1KD tx -1%.
